Results: paper PMC7862700, “An all-to-all approach to the identification of sequence-specific readers for epigenetic DNA modifications on cytosine”

Key:
Assay in all cases: DAPPL (digital affinity profiling via proximity ligation, sequencing); 10 mM Tris-HCl pH 7.5, 50 mM NaCl, 1 mM DTT, 4% glycerol, room temperature, 30 min; GST-TFs on glutathione beads, 16-mer random dsDNA library, 0.1% formaldehyde crosslink after washing; high values mean tight binding
FEV = biological target: T1, FEV (Homo sapiens, UniProt Q99581 1-238); conditions: protein: recombinant; tags: N-terminal GST; dsDNA, one strand shown
T1 sequence: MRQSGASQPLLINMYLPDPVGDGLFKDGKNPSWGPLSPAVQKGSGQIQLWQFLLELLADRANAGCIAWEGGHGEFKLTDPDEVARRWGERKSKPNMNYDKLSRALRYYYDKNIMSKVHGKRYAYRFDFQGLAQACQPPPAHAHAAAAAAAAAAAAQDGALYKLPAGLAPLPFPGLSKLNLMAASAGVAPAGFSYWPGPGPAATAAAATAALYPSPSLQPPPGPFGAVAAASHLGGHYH
How it was run: (§1)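 Yeast served to express human transcription factors as GST fusions, which were then captured on glutathione beads and labelled with DNA barcodes. Pooled with a tag-only sample, they were incubated with 200 nmole of a 16-mer random double-stranded DNA library for 30 min at room temperature in Tris/NaCl/DTT/glycerol buffer, washed, crosslinked with 0.1% formaldehyde, ligated by proximity, amplified by PCR and sequenced. Dividing each hexamer's read frequency for a factor by its frequency for the tag-only sample gives the binding signal.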

ETV5 = ETV5 (Homo sapiens, UniProt P41161 1-510); conditions: protein: recombinant; tags: N-terminal GST; dsDNA, one strand shown
Chain of ETV5 (P41161 whole entry): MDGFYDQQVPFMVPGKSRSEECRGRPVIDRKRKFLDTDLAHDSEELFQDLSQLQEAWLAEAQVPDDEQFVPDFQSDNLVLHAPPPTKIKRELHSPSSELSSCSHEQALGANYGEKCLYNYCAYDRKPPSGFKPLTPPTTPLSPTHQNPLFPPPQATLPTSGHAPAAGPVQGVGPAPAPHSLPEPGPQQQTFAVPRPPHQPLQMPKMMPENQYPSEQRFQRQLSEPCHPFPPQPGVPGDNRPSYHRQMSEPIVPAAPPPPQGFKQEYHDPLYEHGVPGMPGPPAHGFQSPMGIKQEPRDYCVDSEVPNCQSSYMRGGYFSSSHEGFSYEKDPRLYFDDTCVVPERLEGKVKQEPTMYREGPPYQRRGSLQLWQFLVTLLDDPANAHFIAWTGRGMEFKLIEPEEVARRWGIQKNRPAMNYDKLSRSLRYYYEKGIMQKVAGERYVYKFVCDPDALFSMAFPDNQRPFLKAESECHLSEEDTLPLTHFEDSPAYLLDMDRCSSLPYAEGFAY
How it was run: as §1

HSF1 = HSF1 (Homo sapiens, UniProt Q00613 1-529); conditions: protein: recombinant; tags: N-terminal GST; chain copies: 3; dsDNA, one strand shown
Chain of HSF1 (Q00613 whole entry): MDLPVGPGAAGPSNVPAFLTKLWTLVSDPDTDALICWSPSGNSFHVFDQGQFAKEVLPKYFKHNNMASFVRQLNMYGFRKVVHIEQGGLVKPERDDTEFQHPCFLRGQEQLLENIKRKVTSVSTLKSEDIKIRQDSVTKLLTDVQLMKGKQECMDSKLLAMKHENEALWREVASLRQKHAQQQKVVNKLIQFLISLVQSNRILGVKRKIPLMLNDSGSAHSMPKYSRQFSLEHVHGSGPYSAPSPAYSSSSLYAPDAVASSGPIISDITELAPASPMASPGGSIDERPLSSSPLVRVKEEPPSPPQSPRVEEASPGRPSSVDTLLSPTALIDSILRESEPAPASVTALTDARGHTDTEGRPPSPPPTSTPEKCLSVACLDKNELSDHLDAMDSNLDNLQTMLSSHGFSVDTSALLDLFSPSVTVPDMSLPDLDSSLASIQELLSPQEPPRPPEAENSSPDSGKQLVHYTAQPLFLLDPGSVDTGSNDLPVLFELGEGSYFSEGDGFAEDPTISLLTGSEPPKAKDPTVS
How it was run: as §1

SPIC = biological target: T2, SPIC (Homo sapiens, UniProt Q8N5J4 1-248); conditions: protein: recombinant; tags: N-terminal GST; dsDNA, one strand shown
T2 sequence: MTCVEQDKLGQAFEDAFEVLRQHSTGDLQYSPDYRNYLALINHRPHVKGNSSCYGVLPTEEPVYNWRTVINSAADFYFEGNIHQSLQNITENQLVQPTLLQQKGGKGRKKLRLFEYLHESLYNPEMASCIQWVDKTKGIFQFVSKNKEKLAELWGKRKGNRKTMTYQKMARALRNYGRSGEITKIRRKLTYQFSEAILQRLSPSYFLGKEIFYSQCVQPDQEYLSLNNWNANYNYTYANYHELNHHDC
How it was run: as §1

ELF4 = ELF4 (Homo sapiens, UniProt Q99607 1-663); conditions: protein: recombinant; tags: N-terminal GST; dsDNA, one strand shown
Chain of ELF4 (Q99607 whole entry): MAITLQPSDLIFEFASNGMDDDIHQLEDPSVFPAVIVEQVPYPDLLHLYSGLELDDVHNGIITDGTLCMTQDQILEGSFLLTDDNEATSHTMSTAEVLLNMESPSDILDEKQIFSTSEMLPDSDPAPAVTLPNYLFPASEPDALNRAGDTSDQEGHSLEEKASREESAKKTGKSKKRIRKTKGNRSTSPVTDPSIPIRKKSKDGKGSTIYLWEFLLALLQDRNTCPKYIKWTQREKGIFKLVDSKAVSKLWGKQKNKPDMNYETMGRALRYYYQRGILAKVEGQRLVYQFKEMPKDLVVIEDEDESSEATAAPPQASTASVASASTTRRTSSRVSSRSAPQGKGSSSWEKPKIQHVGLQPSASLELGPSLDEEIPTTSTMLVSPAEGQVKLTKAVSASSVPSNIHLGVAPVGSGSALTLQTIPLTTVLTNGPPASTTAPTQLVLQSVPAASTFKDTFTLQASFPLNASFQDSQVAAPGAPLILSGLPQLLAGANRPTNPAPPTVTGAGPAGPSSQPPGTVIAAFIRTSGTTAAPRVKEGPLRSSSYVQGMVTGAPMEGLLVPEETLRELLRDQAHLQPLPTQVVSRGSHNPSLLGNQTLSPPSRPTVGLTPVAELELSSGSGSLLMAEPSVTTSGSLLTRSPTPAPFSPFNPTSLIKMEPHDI
How it was run: as §1

ELK4 = biological target: T3, ELK4 (Homo sapiens, UniProt P28324-2 1-405); conditions: protein: recombinant; tags: N-terminal GST; dsDNA, one strand shown
T3 sequence: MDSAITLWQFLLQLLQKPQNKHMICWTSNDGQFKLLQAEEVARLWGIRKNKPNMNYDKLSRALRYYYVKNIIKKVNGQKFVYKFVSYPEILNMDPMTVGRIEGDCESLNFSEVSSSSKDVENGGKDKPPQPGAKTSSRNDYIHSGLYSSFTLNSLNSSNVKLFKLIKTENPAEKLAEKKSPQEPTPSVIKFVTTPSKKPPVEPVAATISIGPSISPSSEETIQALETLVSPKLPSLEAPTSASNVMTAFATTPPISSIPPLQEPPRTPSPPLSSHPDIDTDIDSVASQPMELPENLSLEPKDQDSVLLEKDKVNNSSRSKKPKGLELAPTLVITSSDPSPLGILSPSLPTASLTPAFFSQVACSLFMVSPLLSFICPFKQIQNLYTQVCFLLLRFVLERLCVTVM
How it was run: as §1

ETV2 = biological target: T4, ETV2 (Homo sapiens, UniProt O00321 1-342); conditions: protein: recombinant; tags: N-terminal GST; dsDNA, one strand shown
T4 sequence: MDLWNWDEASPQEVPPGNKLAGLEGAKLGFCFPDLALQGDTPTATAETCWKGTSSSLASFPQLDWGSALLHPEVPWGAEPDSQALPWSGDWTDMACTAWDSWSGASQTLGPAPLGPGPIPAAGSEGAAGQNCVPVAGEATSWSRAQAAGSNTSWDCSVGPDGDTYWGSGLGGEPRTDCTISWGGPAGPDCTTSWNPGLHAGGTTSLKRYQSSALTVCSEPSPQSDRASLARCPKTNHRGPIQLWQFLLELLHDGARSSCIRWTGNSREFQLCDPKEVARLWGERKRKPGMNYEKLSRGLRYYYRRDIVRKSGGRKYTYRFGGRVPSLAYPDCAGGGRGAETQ
How it was run: as §1

ELF3 = biological target: T5, ELF3 (Homo sapiens, UniProt P78545 1-371); conditions: protein: recombinant; tags: N-terminal GST; dsDNA, one strand shown
T5 sequence: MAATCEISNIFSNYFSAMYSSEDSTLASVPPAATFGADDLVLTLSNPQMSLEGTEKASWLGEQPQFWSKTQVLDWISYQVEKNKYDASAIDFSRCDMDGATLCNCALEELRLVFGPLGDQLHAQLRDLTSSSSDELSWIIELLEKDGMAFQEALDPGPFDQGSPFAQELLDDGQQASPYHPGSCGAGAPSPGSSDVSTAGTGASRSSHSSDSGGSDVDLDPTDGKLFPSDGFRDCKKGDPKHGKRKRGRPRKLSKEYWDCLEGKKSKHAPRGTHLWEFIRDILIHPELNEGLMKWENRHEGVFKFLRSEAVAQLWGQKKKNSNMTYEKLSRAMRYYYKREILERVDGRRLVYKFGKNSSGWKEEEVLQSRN
How it was run: as §1

CRX = CRX (Homo sapiens, UniProt O43186 1-299); conditions: protein: recombinant; tags: N-terminal GST; dsDNA, one strand shown
Chain of CRX (O43186 whole entry): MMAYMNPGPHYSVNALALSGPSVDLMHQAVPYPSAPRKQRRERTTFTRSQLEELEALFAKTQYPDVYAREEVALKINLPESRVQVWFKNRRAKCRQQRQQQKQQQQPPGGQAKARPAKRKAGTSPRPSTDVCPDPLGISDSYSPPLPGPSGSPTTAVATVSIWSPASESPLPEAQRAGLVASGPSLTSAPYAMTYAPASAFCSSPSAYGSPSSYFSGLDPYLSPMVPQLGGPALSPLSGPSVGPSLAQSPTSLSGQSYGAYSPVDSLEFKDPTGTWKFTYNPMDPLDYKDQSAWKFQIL
How it was run: as §1

ETV1 = ETV1 (Homo sapiens, UniProt P50549 1-477); conditions: protein: recombinant; tags: N-terminal GST; dsDNA, one strand shown
Chain of ETV1 (P50549 whole entry): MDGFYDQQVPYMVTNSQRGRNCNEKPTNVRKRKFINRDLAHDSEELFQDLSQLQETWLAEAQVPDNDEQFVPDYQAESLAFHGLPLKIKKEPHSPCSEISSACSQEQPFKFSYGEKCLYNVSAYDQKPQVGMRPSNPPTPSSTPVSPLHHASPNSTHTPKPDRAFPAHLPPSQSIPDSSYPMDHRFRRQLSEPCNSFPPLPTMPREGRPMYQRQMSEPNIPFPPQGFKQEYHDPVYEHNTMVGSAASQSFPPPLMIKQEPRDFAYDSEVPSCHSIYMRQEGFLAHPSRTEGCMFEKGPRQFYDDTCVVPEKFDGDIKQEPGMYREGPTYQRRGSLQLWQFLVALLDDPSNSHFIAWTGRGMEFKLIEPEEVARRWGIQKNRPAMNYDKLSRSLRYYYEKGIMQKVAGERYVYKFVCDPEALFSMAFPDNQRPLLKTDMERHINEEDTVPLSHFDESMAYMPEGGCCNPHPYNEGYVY
How it was run: as §1

ERF = biological target: T6, ERF (Homo sapiens, UniProt P50548 1-548); conditions: protein: recombinant; tags: N-terminal GST; dsDNA, one strand shown
T6 sequence: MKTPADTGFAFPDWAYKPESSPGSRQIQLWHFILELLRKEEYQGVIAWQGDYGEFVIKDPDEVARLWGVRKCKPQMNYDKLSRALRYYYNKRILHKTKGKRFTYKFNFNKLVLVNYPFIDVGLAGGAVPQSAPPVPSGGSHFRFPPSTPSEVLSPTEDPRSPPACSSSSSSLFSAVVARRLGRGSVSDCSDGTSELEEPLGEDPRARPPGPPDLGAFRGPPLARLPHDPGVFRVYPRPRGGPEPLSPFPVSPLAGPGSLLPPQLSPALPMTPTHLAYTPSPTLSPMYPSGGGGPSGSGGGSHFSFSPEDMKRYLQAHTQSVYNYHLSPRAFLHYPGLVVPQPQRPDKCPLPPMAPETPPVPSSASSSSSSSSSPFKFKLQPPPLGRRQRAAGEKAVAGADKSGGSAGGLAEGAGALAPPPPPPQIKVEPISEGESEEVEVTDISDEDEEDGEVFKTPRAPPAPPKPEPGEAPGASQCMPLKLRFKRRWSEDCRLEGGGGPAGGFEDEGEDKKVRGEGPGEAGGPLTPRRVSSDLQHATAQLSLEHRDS
How it was run: as §1

ETV3L = biological target: T7, ETV3L (Homo sapiens, UniProt Q6ZN32 1-361); conditions: protein: recombinant; tags: N-terminal GST; dsDNA, one strand shown
T7 sequence: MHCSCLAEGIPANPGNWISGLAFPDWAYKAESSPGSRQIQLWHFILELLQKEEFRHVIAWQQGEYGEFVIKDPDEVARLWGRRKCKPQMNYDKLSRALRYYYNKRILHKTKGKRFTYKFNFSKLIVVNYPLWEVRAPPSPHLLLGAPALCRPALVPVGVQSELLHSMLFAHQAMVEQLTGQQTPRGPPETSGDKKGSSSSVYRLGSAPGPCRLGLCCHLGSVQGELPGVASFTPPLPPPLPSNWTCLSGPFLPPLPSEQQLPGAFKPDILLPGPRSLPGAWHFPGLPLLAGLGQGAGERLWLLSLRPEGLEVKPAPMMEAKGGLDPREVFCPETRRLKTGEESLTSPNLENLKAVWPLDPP
How it was run: as §1

ETS2 = biological target: T8, ETS2 (Homo sapiens, UniProt P15036 1-469); conditions: protein: recombinant; tags: N-terminal GST; dsDNA, one strand shown
T8 sequence: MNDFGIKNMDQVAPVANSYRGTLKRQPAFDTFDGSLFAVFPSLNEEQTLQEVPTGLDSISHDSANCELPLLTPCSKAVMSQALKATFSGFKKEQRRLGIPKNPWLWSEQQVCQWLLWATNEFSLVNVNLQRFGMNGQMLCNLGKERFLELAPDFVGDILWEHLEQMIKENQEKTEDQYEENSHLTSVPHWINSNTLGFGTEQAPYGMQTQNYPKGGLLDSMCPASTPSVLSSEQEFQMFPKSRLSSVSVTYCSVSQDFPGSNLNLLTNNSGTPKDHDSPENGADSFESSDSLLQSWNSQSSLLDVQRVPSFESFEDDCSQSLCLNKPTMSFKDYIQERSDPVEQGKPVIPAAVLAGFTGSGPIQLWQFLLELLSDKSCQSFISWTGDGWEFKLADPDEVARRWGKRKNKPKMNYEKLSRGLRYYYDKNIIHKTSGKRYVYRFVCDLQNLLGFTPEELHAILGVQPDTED
How it was run: as §1

ETV7 = biological target: T9, ETV7 (Homo sapiens, UniProt Q9Y603 1-341); conditions: protein: recombinant; tags: N-terminal GST; dsDNA, one strand shown
T9 sequence: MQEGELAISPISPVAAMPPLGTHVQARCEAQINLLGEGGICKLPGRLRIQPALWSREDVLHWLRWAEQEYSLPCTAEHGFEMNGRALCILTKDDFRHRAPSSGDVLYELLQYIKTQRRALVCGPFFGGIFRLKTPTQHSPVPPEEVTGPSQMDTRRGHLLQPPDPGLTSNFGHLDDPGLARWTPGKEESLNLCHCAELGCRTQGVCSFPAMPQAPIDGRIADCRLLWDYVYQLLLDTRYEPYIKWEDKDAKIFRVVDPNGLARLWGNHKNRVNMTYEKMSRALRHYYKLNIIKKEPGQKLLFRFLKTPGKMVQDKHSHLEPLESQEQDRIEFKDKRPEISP
How it was run: as §1

ELF5 = biological target: T10, ELF5 (Homo sapiens, UniProt Q9UKW6-2 1-255); conditions: protein: recombinant; tags: N-terminal GST; dsDNA, one strand shown
T10 sequence: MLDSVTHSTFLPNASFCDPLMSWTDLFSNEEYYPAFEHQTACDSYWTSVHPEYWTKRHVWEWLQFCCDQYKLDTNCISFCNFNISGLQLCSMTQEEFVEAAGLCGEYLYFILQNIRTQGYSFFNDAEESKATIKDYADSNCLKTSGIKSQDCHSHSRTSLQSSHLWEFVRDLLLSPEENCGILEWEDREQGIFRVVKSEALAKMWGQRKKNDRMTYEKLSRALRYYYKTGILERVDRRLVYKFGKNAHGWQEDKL
How it was run: as §1

ETV3 = biological target: T11, ETV3 (Homo sapiens, UniProt P41162-2 1-143); conditions: protein: recombinant; tags: N-terminal GST; dsDNA, one strand shown
T11 sequence: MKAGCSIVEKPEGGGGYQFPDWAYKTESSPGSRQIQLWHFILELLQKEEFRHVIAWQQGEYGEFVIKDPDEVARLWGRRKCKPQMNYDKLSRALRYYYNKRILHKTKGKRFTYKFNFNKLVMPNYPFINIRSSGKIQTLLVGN
How it was run: as §1

ETV6 = ETV6 (Homo sapiens, UniProt P41212 1-452); conditions: protein: recombinant; tags: N-terminal GST; dsDNA, one strand shown
Chain of ETV6 (P41212 whole entry): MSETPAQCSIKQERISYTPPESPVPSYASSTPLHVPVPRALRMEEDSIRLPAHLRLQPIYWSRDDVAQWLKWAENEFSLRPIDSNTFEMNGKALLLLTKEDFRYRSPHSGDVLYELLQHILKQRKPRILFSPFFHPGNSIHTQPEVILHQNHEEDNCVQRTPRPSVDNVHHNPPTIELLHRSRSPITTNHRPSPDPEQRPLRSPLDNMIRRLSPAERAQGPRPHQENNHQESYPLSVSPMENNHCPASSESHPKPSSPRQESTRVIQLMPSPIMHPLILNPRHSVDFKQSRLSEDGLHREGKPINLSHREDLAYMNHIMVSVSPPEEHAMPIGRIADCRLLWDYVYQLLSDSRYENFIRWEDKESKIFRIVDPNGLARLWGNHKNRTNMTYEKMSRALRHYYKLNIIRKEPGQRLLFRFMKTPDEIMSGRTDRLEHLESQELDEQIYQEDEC
How it was run: as §1

| Sequence | binding signal (FEV) | binding signal (ETV5) | binding signal (HSF1) | binding signal (SPIC) | binding signal (ELF4) | binding signal (ELK4) | binding signal (ETV2) | binding signal (ELF3) | binding signal (CRX) | binding signal (ETV1) | binding signal (ERF) | binding signal (ETV3L) | binding signal (ETS2) | binding signal (ETV7) | binding signal (ELF5) | binding signal (ETV3) | binding signal (ETV6) |
| --- | --- | --- | --- | --- | --- | --- | --- | --- | --- | --- | --- | --- | --- | --- | --- | --- | --- |
| AGGCTC | 1.06 fold enrichment (6-mer frequency, TF over GST control) | 1.02 fold enrichment (6-mer frequency, TF over GST control) | 1.14 fold enrichment (6-mer frequency, TF over GST control) | 1.15 fold enrichment (6-mer frequency, TF over GST control) | 1.07 fold enrichment (6-mer frequency, TF over GST control) | 1.06 fold enrichment (6-mer frequency, TF over GST control) | 1.01 fold enrichment (6-mer frequency, TF over GST control) | 1.02 fold enrichment (6-mer frequency, TF over GST control) | 1.29 fold enrichment (6-mer frequency, TF over GST control) | 1.06 fold enrichment (6-mer frequency, TF over GST control) | 1.14 fold enrichment (6-mer frequency, TF over GST control) | 1.08 fold enrichment (6-mer frequency, TF over GST control) | 1.02 fold enrichment (6-mer frequency, TF over GST control) | 1.04 fold enrichment (6-mer frequency, TF over GST control) | 1.04 fold enrichment (6-mer frequency, TF over GST control) | 1.01 fold enrichment (6-mer frequency, TF over GST control) | 1.16 fold enrichment (6-mer frequency, TF over GST control) |
| CCATTA | 1.07 fold enrichment (6-mer frequency, TF over GST control) | 1.06 fold enrichment (6-mer frequency, TF over GST control) | 1.11 fold enrichment (6-mer frequency, TF over GST control) | 1.16 fold enrichment (6-mer frequency, TF over GST control) | 1.12 fold enrichment (6-mer frequency, TF over GST control) | 1.24 fold enrichment (6-mer frequency, TF over GST control) | 1.15 fold enrichment (6-mer frequency, TF over GST control) | 1.21 fold enrichment (6-mer frequency, TF over GST control) | 1.32 fold enrichment (6-mer frequency, TF over GST control) | 1.16 fold enrichment (6-mer frequency, TF over GST control) | 1.07 fold enrichment (6-mer frequency, TF over GST control) | 1.16 fold enrichment (6-mer frequency, TF over GST control) | 1.12 fold enrichment (6-mer frequency, TF over GST control) | 1.13 fold enrichment (6-mer frequency, TF over GST control) | 1.08 fold enrichment (6-mer frequency, TF over GST control) | 1.11 fold enrichment (6-mer frequency, TF over GST control) | 1.13 fold enrichment (6-mer frequency, TF over GST control) |
